Several values for one entry are separate records, joined by “and”; a condition that tells them apart may be missing. Identical values can stand only once. Results filed as inconclusive are left out. Some compounds were tested as several samples or in several runs, with calls that do not always agree. Activity calls are given as the source filed them. How the source made its calls: active means hit-call score of the fitted dose curve at least 0.9, where 1 is the maximum; inconclusive means response in the unintended direction; inactive means score below 0.9.

Chain of human Retinoid X Receptor beta (RXRb), RXRB (gene 6257) (P28702 whole entry, looked up): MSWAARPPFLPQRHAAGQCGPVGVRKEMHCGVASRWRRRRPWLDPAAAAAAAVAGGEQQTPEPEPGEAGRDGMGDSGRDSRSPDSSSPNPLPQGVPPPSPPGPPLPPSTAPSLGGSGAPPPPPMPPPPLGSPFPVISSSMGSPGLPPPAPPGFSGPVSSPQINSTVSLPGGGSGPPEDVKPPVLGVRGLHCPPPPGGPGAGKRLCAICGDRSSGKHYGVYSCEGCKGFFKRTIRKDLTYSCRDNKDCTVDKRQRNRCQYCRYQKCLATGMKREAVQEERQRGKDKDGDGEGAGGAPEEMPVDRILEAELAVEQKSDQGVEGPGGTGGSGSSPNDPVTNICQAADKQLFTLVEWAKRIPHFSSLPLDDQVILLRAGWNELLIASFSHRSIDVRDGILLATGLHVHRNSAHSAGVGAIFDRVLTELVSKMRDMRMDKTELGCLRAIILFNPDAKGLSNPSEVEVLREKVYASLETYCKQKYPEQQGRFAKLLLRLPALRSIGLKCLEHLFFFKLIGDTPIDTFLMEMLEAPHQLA

For the assay, the target named is human Retinoid X Receptor beta (RXRb), RXRB (gene 6257) (UniProt P28702). The experiment in a line: ATG_RXRb_TRANS: Attagene TRANS-FACTORIAL HepG2 Assay for human Retinoid X Receptor beta (RXRb) (AID 2283013). As to the method:
ATG_TRANS is a cell-based, multiplexed-readout assay that uses HepG2, a human liver cell line, with measurements taken at 24 hours after chemical dosing in a 24-well plate.ATG_RXRb_TRANS is one of 30 assay component(s) measured or calculated from the ATG_TRANS assay. It is designed to make measurements of mRNA induction, a form of inducible reporter, as detected with fluorescence intensity signals by Reverse transcription polymerase chain reaction (RT-PCR) and Capillary electrophoresis technology.Data from the assay component ATG_RXRb_TRANS was analyzed into 1 assay endpoint. This assay endpoint, ATG_RXRb_TRANS, was analyzed in the positive analysis fitting direction relative to DMSO as the negative control and baseline of activity. Using a type of inducible reporter, measures of mRNA for gain-of-signal activity can be used to understand the reporter gene at the transcription factor-level as they relate to the gene RXRB. Furthermore, this assay endpoint can be referred to as a primary readout, because this assay has produced multiple assay endpoints where this one serves a reporter gene function. To generalize the intended target to other relatable targets, this assay endpoint is annotated to the nuclear receptor intended target family, where the subfamily is non-steroidal.
Human liver HepG2 cells are transiently transfected with multiple reporter transcription units (MRTUs) in 6-well plates using FuGene 6 reagent (Roche; 3 ml FuGene/1 mg DNA). The MRTU constructs are regulated by a cis-regulating element (promoter). […] A major difference between the CIS and TRANS system is that in CIS activities of endogenous TFs are measured, whereas the TRANS assay evaluates changes in activities of exogenous, chimeric NR-Gal4 proteins. […] At the end of 24 hour incubation, total RNA was isolated using TriZol reagent (Invitrogen). The isolated RNA is then reverse-transcribed using oligo(dT) primer and Mo-MLV reverse transcriptase (Invitrogen) with DNAse I (Ambion) treatment for 30 min. The one-tenth of the produced cDNA was amplified by PCR using Taq DNA polymerase (Invitrogen) and two reporter sequence-specific primers. The PCR products were fluorescently labeled by primer extension with 6-arboxyfluorescein (6-FAM) 5'-labeled reporter sequence-specific primer (2 min at 95 C, 20 s at 68 C and 10 min at 72 C) and these products were digested with 5U of HpaI (New England Biolabs) for 2h at 37 C. The fragments were purified using Qiaquick PCR columns (Qiagen), analyzed on an ABI 3130xL genetic analyzer (Applied Biosystems) with peak positions identified by using a set of X-rhodamine (ROX)-labeled MapMarker1000 molecular weight standards (BioVentures). The raw capillary electrophoresis data was processed using Attagraph software (Attagene).
On to `Cc1ccc2ccc3ccc(C)cc3c2c1`, for which the AC50 is 12.9 µM (active).

For the compound `C=COC(=O)C(C)(C)CCCCCC`, the AC50 is 62 µM (active).

As for `Cc1ccc(C(=O)c2ccccc2)cc1`, the AC50 is 75.9 µM (active).

As to `CCCCCCC(C)(C)C(=O)O`, the call was inactive.

As for `c1ccc(CNc2ncnc3c2ncn3C2CCCCO2)cc1` (stereo not given), the outcome was inactive.

`CCCCC=O`: the compound was called inactive.

With `CC(C)(C)c1ccc(O)c(O)c1`, the AC50 is 38.8 µM (active) and 44.5 µM (active) and 27.8 µM (active); the compound was called inactive.

For `O=C1Cc2ccccc2N1c1c(Cl)cccc1Cl`, the call was inactive.

Take `CN(Cc1cnc2nc(N)nc(N)c2n1)c1ccc(C(=O)N[C@@H](CCC(=O)O)C(=O)O)cc1`: the result was inactive.

In the case of `O=C(O)CCC(F)(F)C(F)(F)C(F)(F)C(F)(F)C(F)(F)C(F)(F)F`, the half-maximal activity concentration (AC50) was 51.1 µM (active).

Take `O=C(NCc1ncc(C(F)(F)F)cc1Cl)c1c(Cl)cccc1Cl`: the compound was called inactive.

Regarding `O=P(O)(O)CCC(F)(F)C(F)(F)C(F)(F)C(F)(F)C(F)(F)C(F)(F)C(F)(F)C(F)(F)F`, the compound was classed as inactive.

Consider `CCC1CO1` (stereo not given), for which the call was inactive.

Take `CC1COCc2cc3c(cc21)C(C)(C)C(C)C3(C)C` (stereo not given): the AC50 was 8.91 µM (active).

`CCCCCCCCC1CCC(=O)O1` (stereo not given): the compound was called inactive.

For `CCC(C)c1nccnc1OC` (stereo not given), the outcome was inactive.

For the compound `CN(C)c1ccc(C(=C2C=CC(=[N+](C)C)C=C2)c2ccccc2)cc1`, the AC50 was 1.36 µM (active) and the result was inactive.

Turning to `CC(C)[C@@H]1CC[C@@H](C)C[C@H]1O`, the compound was called inactive.

For the compound `COc1cc([N+](=O)[O-])ccc1N`, the result was inactive.

Take `c1cnc2c(c1)ccc1cccnc12`: the compound was called inactive.

`CC(C)(c1ccc(Oc2ccc(N)cc2)cc1)c1ccc(Oc2ccc(N)cc2)cc1`: the result was inactive.

For `Clc1ccc2c(Cl)ccnc2c1`, the compound was called inactive.

Take `COc1cccc(O)c1`: the call was inactive.

For the compound `Cc1ccc(N=Nc2c(O)ccc3ccccc23)c(C)c1`, the result was inactive.

`O=C(O)C(F)(F)OC(F)(F)C(F)(F)OC(F)(F)C(F)(F)OC(F)(F)C(F)(F)C(F)(F)C(F)(F)F`: the AC50 was 13.3 µM (active) and 9.78 µM (active).

Consider `CCc1ccccc1O`, for which the outcome was inactive.

On to `CCCCCCc1ccc(N)cc1`, for which the result was inactive.

With `NC(=NCCCCCCN=C(N)/N=C(\N)Nc1ccc(Cl)cc1)/N=C(\N)Nc1ccc(Cl)cc1`, the compound was called inactive.

As for `NS(=O)(=O)O`, the result was inactive.

Turning to `CCOC=C(C(=O)OCC)C(=O)OCC`, the compound was classed as inactive.

On to `O=C(F)C(F)(F)C(F)(F)C(F)(F)C(F)F`, for which the compound was called inactive.

For `CCCCCC(C)OC(=O)COc1ccc(Cl)c2cccnc12` (stereo not given), the outcome was inactive.

With `Cc1ccccc1C(OCCN(C)C)c1ccccc1` (stereo not given), the result was inactive.

`CC1CNCC(C)O1` (stereo not given): the compound was called inactive.

Take `CCCCCCCCCCCC(=O)O`: the outcome was inactive.

On to `Nc1ccc(O)c(C(=O)O)c1`, for which the compound was called inactive.

Turning to `O=CC(F)(F)C(F)(F)C(F)(F)F`, the call was inactive.

For `FC(OC(F)(F)C(F)(F)C(F)(F)F)C(F)(F)F` (stereo not given), the outcome was inactive.

A word on the AC50: it is the midpoint of the concentration-response curve, whichever way the signal moves.

These data come from PubChem BioAssay (EPA / NIEHS).
